Screens (PubChem)
An excerpt weighted towards active compounds, which were near 3.6% of everything screened.
mHTT CaM bind – inhibitors of human mutant huntingtin-calmodulin interaction. AlphaScreen His-mHTT/GST-CaM binding, luminescence. AID 1671202. actives 3.6% (n = 190,000). inhibition, % at 15 µM. P42858;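 also: 0% = both proteins with DMSO and 100% = one protein alone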
Pf apPOL block – Pf-apPOL DNA polymerase inhibition. actives 0.25% (n = 210,000). AID 1794808. Recombinant Pf-apPOL, molecular beacon fluorescence, 1.5 h. inhibition, % at 10 µM
An asterisk follows results filed as active; i = inactive; . = no result given; + = active, no number. Rule as the data show it: active = inhibition above about 50%; inactive = the rest.

SMILES	mHTT CaM bind	Pf apPOL block
CN1C(=O)C2CCCCN2c2ccc(C(=O)NCCc3ccccc3)cc21 (centres undefined)	17.0	-0.7
O=C1C(=Nc2ccccc2)c2ccccc2N1CN1CCN(c2ccccc2)CC1	-2.0	-6.2
CN1CC=C2C(C#N)=C(N)C(C#N)(C#N)C(c3cccc(Cl)c3)C2C1 (centres undefined)	9.0	-2.7
CCCCN(C)C(=O)C1CCN(c2cn[nH]c(=O)c2)CC1	-9.4	-3.8
COc1ccccc1OCC(=O)Nc1ccc2c(c1)C(=O)Nc1cc(Cl)ccc1O2	14.1	-3.4
COc1cc(C(=O)Nc2nc(-c3ccc(C)cc3)c(C)s2)cc(OC)c1OC	9.0	23.4
O=C1C=C2c3ccccc3CC3(CCCC3)N2C1=O	84.0*	0.3
COc1ccc(/C=c2\sc3ncnn3c2=O)cc1OC	-4.0	-8.8
CSc1ccc(C2Oc3ccccc3C3=C2C(c2cccs2)n2ncnc2N3)cc1 (centres undefined)	38.0	-5.2
NC(=O)Cn1cc([N+](=O)[O-])nc1Cl	-4.5	.
COc1cc(C=C2Oc3c(ccc(O)c3CN3CCOCC3)C2=O)cc(OC)c1OC	0.3	-15.6
Cc1sc2cc(C(=O)N3CCOCC3)[nH]c2c1CN1CCOCC1	100.2*	0.3
CC1(C)Cc2cccc(OCC(=O)N(Cc3ccsc3)C3CC3)c2O1	-8.4	-7.6
CCOC(=O)C1=C(C)NC2=C(C(=O)c3ccccc32)C1c1ccc([N+](=O)[O-])cc1 (centres undefined)	.	-8.3
O=C(O)C1Nc2ccc([N+](=O)[O-])cc2C2C=CCC12 (centres undefined)	-0.6	3.4
Cc1cccn2c(=O)c3cc(C(=O)NC(C)c4ccccc4)c(=N)n(Cc4ccco4)c3nc12 (centres undefined)	51.0*	3.9
COc1cc(Cl)cc(/C=C2\C(=O)Nc3ccc(Br)cc32)c1OC	57.0*	-3.3
O=C(Cc1cccs1)Nc1cnc(-c2ccccc2)nc1	51.2*	33.6
COCCN=C1Nc2ccccc2NC12CCCN(C(=O)c1ccccc1C)C2 (centres undefined)	5.3	-3.4
C=CCSc1nnc2c(n1)OC(c1cc3c(cc1[N+](=O)[O-])OCO3)Nc1ccccc1-2 (centres undefined)	93.1*	0.3
Cn1cnc(S(=O)(=O)NCCC2CCN(C(=O)c3ccc(F)cc3)CC2)c1	29.8	-2.1
Cc1ccccc1C(=O)Nc1cc(-c2cccnc2)no1	-5.0	0.1
Cc1nn(-c2ccccc2)c2sc(C(=O)NC(C)C)cc12	0.7	-0.2
COc1cccc(Oc2c(C(F)(F)F)oc3c(CN(C)C)c(O)ccc3c2=O)c1	-3.4	-6.9
CCn1c(N2CCC(C(=O)N3CCN(c4ccccc4F)CC3)CC2)cc(=O)n(C)c1=O	61.9*	0.4
SMILES	mHTT CaM bind	Pf apPOL block
Cc1ccc(-n2cc(-c3ccc4c(c3)OCO4)[nH]c2=O)cc1	70.0*	1.0
O=C(CSCc1ccccc1)Nc1cccc(-c2cn3cccnc3n2)c1	52.1*	-6.1
Cc1nnc(NC(=O)CN2CC(c3nc(Cc4ccccc4)no3)C2)s1	-2.8	-5.0
CN1C(=O)C2CCCCN2c2ccc(C(=O)N3CCC(Cc4ccccc4)CC3)cc21 (centres undefined)	87.4*	2.2
Cc1nnc(NC(=O)C2CCN(c3ccc(-c4cccs4)nn3)CC2)s1	-4.8	-11.0
O=c1oc2c(-c3ccc(Cl)cc3)cc(O)cc2s1	80.0*	0.1
O=C(CCc1ccccc1)NC(c1ccccc1)c1ccccc1	-11.0	-1.7
CC(=O)N1CCCC2(C1)Nc1ccccc1NC2=NCc1ccccc1 (centres undefined)	72.2*	0.7
CN1/C(=C/C=C/c2ccc3ccccc3[n+]2C)C=Cc2ccccc21	100.0*	-3.2
O=C(Nc1ccccc1)Nc1nccn(-c2cccc(Cl)c2)c1=O	-3.3	-2.9
O=C(c1c(F)cccc1F)N1CCC(c2cnn(-c3cccc(F)c3)c2)CC1	-16.2	-3.9
CCn1cc(C(=O)NCc2ccccn2)c2n[nH]c(=O)c-2c1	29.8	-11.0
O=C1c2ccccc2-c2onc3c(N4CCOCC4)cc(Nc4ccc(F)cc4)c1c23	63.0*	-1.2
Cc1ccc(N2NC(=O)/C(=C\c3cccc([N+](=O)[O-])c3)C2=O)cc1Cl	77.0*	0.1
CCc1ccc(/C=C2\N=C(c3ccccc3)OC2=O)s1	17.0	1.5
COc1ccc(-c2cc3nc4c(c(=O)n3[nH]2)CN(C(=O)NCc2ccc(F)cc2)CC4)cc1	58.4*	9.7
CC(=O)N1CCc2sc(S(=O)(=O)N3CCN(c4ccccc4)CC3)cc2C1	12.1	-3.0
O=C1NC(=Nc2cccc(Cl)c2Cl)S/C1=C\c1ccco1	100.0*	-14.6
O=C(Nc1ccc(Cl)c(Cl)c1)c1ccc(F)c(S(=O)(=O)NCc2ccc(F)cc2)c1	0.0	-7.4
COc1ccc(OC)c(-c2cc(C(=O)NCC#CCN3CCc4ccccc4C3)[nH]n2)c1	53.3*	1.5
CCN1CCn2c(nc3cc(C(=O)NC(C)c4ccc(C)cc4C)ccc32)C1=O (centres undefined)	42.4	0.8
CCCC1CCC2(CC1)CC[C@H]2OC(=O)NCc1ccco1 (some centres undefined)	-25.0	-4.0
CCOc1ccc(-n2c(SC(CC)C(=O)NCCOC)nc3n[nH]c(C)c3c2=N)cc1 (centres undefined)	36.0	-4.2
Cc1sc(-c2ccn[nH]2)cc1NC(=O)C1CCCCC1	-3.6	-3.3
O=[N+]([O-])c1cc2c(cc1CNc1ccc3c(c1)CCC3)OCO2	80.9*	-6.9
SMILES	mHTT CaM bind	Pf apPOL block
COc1ccc(-n2nc3c(c2NC(=O)c2ccccc2)CSC3)cc1	31.0	-1.4
Cc1ccc(C(c2ccc(C)o2)c2ccccc2Br)o1	-16.3	-1.4
CCc1c(C)nc2ccc(Br)cc2c1SCCC(=O)O	9.0	-0.9
O=C1Nc2ccc(Br)cc2/C1=C/c1cccc(Cl)c1	40.0	2.9
Cc1nc(-c2cn(C(C)C)c3ncccc23)sc1C(=O)Nc1ccc(F)cc1	100.3*	-8.0
COc1ccc(NC(=O)CN2C(=O)C(c3ccc(C(C)(C)C)cc3)=NC2(C)C)cc1OC	26.1	-7.4
COc1ccc(C(CCN2CCCC(C)C2)c2c(O)cc(OC)cc2OC)cc1 (centres undefined)	15.3	-1.3
CCCN1C(=O)CCc2cc(NC(=O)c3ccc(Cl)s3)ccc21	12.1	-20.0
Cc1[nH]nc(NC(=O)COCc2ccccc2)c1-c1ccccc1	2.3	-1.3
Cc1nnsc1C(=O)Nc1ccc(CN2CCS(=O)(=O)CC2)cc1	.	-2.7
CNC(=O)N1CCCC(c2cccc(C(=O)N3CCN(c4cc(C)ccc4C)CC3)c2)C1 (centres undefined)	80.1*	-5.5
COc1cc(/C=C2/C(=O)ON=C2C)ccc1OCC(C)C	16.0	-6.8
C[C@@H]1CC=C[C@H]2[C@H]1C(=O)N(Cc1ccccc1)[C@H]2c1ccc(C(F)(F)F)cc1	91.0*	-2.2
CC1CCc2cc(F)ccc2N1C(=O)c1cc2ccccc2c(=O)o1 (centres undefined)	-3.0	-6.2
CN(C)c1ccc(Nc2nc(-c3ccccn3)cs2)cc1	100.3*	-17.0
COc1cccc2cc(C(=O)N3CC(c4nc(C5CC5)no4)C3)oc12	-13.3	-5.7
C=CCn1c(=O)c2c(ncn2CCC)n(-c2ccc(C)cc2)c1=O	-1.9	1.8
COCCN=C1Nc2ccccc2CNC12CCN(C(=O)c1ccc(OC)cc1)C2 (centres undefined)	19.4	-4.6
Cn1c(N2CCC(C(=O)N3CCN(c4ccc(Cl)cc4)CC3)CC2)cc(=O)n(C)c1=O	49.9	-1.1
